Reference: ChEMBL document CHEMBL3433997, “St. Jude Leishmania screening dataset” (2016)

What was measured:
Assay type in all cases: functional
[1] = target: Solute carrier family 2, facilitated glucose transporter member 1 (Homo sapiens) (UniProt P11166); assay: ST_JUDE_LEISH: Cytotoxicity at 2uM final concentration against transgenic Leishmania Mexicana promastigotes LmGLUT1 that are glucose transport deficient and complemented with the human glucose transporter GLUT1. Activity is measured by DNA content using SYBR green in vitro
[2] = target: Hexose transporter 1 (Plasmodium falciparum) (UniProt O97467); assay: ST_JUDE_LEISH: Cytotoxicity at 2uM final concentration against transgenic Leishmania Mexicana promastigotes LmPfHT that are glucose transport deficient and complemented with the Plasmodium falciparum hexose transporter. Activity is measured by DNA content using SYBR green in vitro
[3] = target: Glucose transporter (Leishmania mexicana) (UniProt O61059); assay: ST_JUDE_LEISH: Cytotoxicity at 2uM final concentration against transgenic Leishmania Mexicana promastigotes LmGT2 that are glucose transport deficient and complemented with the L. Mexicana glucose transporter 2. Activity is measured by DNA content using SYBR green in vitro

Sequence of Solute carrier family 2, facilitated glucose transporter member 1 (Homo sapiens) (P11166 whole entry): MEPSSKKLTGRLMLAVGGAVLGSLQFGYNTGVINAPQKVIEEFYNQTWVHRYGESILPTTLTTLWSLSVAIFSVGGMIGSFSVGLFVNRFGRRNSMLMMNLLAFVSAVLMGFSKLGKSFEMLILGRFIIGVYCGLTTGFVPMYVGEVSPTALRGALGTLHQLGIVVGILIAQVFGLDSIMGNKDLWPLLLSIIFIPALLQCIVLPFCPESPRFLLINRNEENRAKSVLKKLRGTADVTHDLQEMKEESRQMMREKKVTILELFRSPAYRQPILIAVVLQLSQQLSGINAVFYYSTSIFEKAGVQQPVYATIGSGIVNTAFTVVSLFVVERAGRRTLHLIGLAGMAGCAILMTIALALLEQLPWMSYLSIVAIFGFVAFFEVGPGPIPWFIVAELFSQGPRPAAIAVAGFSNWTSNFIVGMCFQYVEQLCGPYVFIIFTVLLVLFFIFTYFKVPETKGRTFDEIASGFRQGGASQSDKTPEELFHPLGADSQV

Row | Structure (SMILES) | inhibition [1] | inhibition [2] | inhibition [3]
1 | COc1ccc2ncc(Cl)c(NCC3(O)CCC(NCc4ccc5c(n4)NC(=O)CS5)CC3)c2n1 (stereo not drawn) | 4.63% | 3.3% | 1.82%
2 | CCN(CC)C(=O)C1CCN(C(C(=O)N2CCN(CC(=O)N3CCCC3)CC2)c2cc3ccccc3o2)CC1 (stereo not drawn) | 2.21% | 0.62% | 1.61%
3 | O=C(Nc1ccc(N2CCCN(Cc3cccc(F)c3)CC2)cc1)c1cccs1 | -0.38% | -0.87% | -3.03%
4 | FC(F)(F)c1ccc2nccc(NCc3ccccc3)c2c1 | 6.8% | 5.96% | 1.41%
5 | COc1ccc(Nc2nccc(N3CCC(NC(=O)Nc4cccc(C(C)=O)c4)C3)n2)cc1 (stereo not drawn) | -3.73% | 0.98% | 3.49%
6 | COc1ccc(CN2CCC(N3CC(c4ccccc4)(c4ccccc4)OCC3=O)C2)c(O)c1 (stereo not drawn) | -1.54% | -0.28% | -1.56%
7 | Cc1noc(C)c1-c1cccc(CNCc2ccc(-c3cccc(-c4nc5cccc(C)c5[nH]4)c3)cc2)c1 | 0.9% | -2.28% | -4.14%
8 | CCCN(CCC)CCCNc1ccc(C(=O)Nc2ccc(C)c(F)c2)cc1[N+](=O)[O-] | 76.3% | 74.6% | 74%
9 | Cc1cc(N)c2cc(NC(=O)c3cc4ccccc4s3)ccc2n1 | -0.05% | -1.3% | -0.52%
10 | Oc1ccc(CCNc2nc(NCc3ccccc3-c3ccc(C(F)(F)F)cc3)nc(N3CCNCC3)n2)cc1 | 1.66% | -2.19% | 1.94%
11 | CCC(=O)Nc1cc(=O)[nH]c2nc(-c3ccc(Cl)cc3)nn12 | -1.32% | -2.09% | -2.81%
12 | N#Cc1ccc2c(c1)CCN(CCC1CCC(NC(=O)/C=C/c3ccc(Cl)c(Cl)c3)CC1)CC2 (stereo not drawn) | 9.87% | 13.1% | 6.83%
13 | N=C(N)NN=Cc1ccc2c(ccc3ccccc32)c1 | 7.03% | 8.19% | 3.76%
14 | CCc1c(CCNCCCC(C)CCNCCc2ccc(OC)c(OC)c2CC)ccc(OC)c1OC (stereo not drawn) | 1.96% | 4.93% | 1.22%
15 | COc1ccc(CC2(CO)CCN(Cc3ccc(O)c(Cl)c3)CC2)cc1 | 9.35% | 7.92% | 5.84%
16 | Oc1ccc2ccccc2c1C=NNc1nc(=Nc2ccccc2)[nH]c(=Nc2ccccc2)[nH]1 | 3.37% | 3.44% | 2.92%
17 | COc1ccc(OC)c(Cc2c(C)nc3nc(N)nc(N)c3c2C)c1 | -0.27% | 0.88% | -3.07%
18 | COc1cc(CNC[C@@H](O)[C@H](Cc2ccccc2)NC(=O)c2cc(OC(C)C)cc(N3CCCCS3(=O)=O)c2)cc(OC)c1 | 2.15% | 2.12% | 1.3%

Row | Structure (SMILES) | inhibition [1] | inhibition [2] | inhibition [3]
19 | COc1ccc(Nc2cc(C)c3cc(NC(=O)c4ccncc4)ccc3n2)cc1 | 0.86% | 2.43% | 0.74%
20 | COc1ccc(Nc2ncc3c(-c4ccc(NC(=O)c5cccc(C(F)(F)F)c5)cc4)c[nH]c3n2)cc1OC | 0.57% | -0.05% | -0.51%
21 | CCN(CC)c1ccc(C(c2ccc(N(CC)CC)cc2)c2cccc([N+](=O)[O-])c2)cc1 | 15.2% | 13.8% | 11.1%
22 | COC(=O)C1=CNC=C(C(=O)OC)C1c1ccc(Cl)c([N+](=O)[O-])c1 | 10.8% | 8.44% | 6.42%
23 | O=C(Nc1ccc(Br)cc1)N(CCN1CCOCC1)CC(O)COCc1ccc(F)cc1 (stereo not drawn) | 1.97% | 1% | -8.93%
24 | Cc1cc(NCCC(=O)NCc2cccc(F)c2)nc(Nc2ccccc2)n1 | 8.44% | 7.08% | -6.28%
25 | O=C(NC1CC1)c1ccc(N2CCN(Cc3ccc(Cl)cc3)CC2)nc1 | 0.06% | -0.23% | -0.4%
26 | CS(=O)(=O)NCCCNCc1cccc(-c2cccc(-c3nc4cc(C(F)(F)F)ccc4[nH]3)c2)c1 | -0.01% | -4.31% | -1.5%
27 | O=C(N[C@@H](Cc1ccccc1)C(=O)NCCN1CCCCC1)c1ccc(O)c(-c2cccc(C(F)(F)F)c2)c1 | 2.63% | 1.38% | 2.46%
28 | c1ccc(C(c2cccs2)N2CCN(Cc3ccc(OCCCN4CCCCC4)cc3)CC2)cc1 (stereo not drawn) | 7.65% | 6.22% | 5.51%
29 | Cc1cccc2nc(-c3ccc(-c4cccc(CN5CCN(CCO)CC5)c4)cc3)[nH]c12 | 7.34% | 4.65% | 4.22%
30 | Cn1c2c(c3ccccc31)CN(CCC1(c3ccc(Cl)c(Cl)c3)CN(C(=O)Cc3ccccc3)CCO1)CC2 (stereo not drawn) | 2.23% | 3.84% | -1.01%
31 | CCOC(=O)c1ccc(N2CCN(c3cc(Cl)ccc3C)CC2)c(NC(=O)Nc2ccc(Cl)c(Cl)c2)c1 | -3.21% | -3.18% | -0.61%
32 | CC1CN(Cc2cccc(F)c2)CCN1c1ccc(NC(=O)c2ccc(F)cc2)cc1 (stereo not drawn) | 2.15% | 1.55% | 8.54%
33 | COc1ccc(-c2ccc(NC(=O)c3cccc(C#N)c3)cc2)cc1CN(C)C | 1.28% | 0.34% | 0.41%
34 | COc1ccc2ncc(F)c([C@H](O)CN3CCC(NCc4cc5c(cn4)OCCO5)CC3)c2c1 | 6.21% | 6.52% | 2.51%
35 | COc1cc2nc(Nc3ccc(C)cc3)nc(Nc3ccc(C)cc3)c2cc1OC | 100% | 101% | 98.1%
36 | Cn1cc(C2CCN(CCCCNC(=O)c3sc(-c4ccc(C(F)(F)F)cc4)nc3CO)CC2)c2ccccc21 | -3.34% | -1.85% | -0.2%
